Bioassay records (PubChem BioAssay)
ELG1 genotox = induces genotoxicity in HEK293T cells with luciferase-tagged ELG1. HEK293T ELG1-luciferase reporter, luminescence, 16 h. 330,000 tested, 1.3% active. Potency, µM (highest dose often 46 µM), inactives show at the highest dose activity change, positive = activation, usual class: activators; also: % of control where 0% means no effect; nearly all actives have a fitted effect of over 60% in size
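16 hr compound incubation (37 °C, 5% CO2) of HEK293T cells carrying luciferase-tagged ELG1; luciferase then measured by ONE-Glo luminescence after 30 min at RT.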
KinaseGlo FLuc = Kinase-Glo luciferase inhibition (counter-screen); Kinase-Glo luciferase, ATP luminescence, 8 min; Q27757; Potency, µM (top dose mostly 38.3 µM), for the others: at the top dose activity change, negative = inhibition, most hits filed as inhibitors; 200,000 tested, 0.28% active; AID 1379; also: % is scaled to controls: 0 for no effect and ±100 for the full control effect; nearly all actives have a fitted effect of over 60% in size
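Light output from Kinase-Glo luciferase with luciferin and 10 uM ATP in 50 mM imidazole pH 7.2, KCl, MgCl2, Tween 20, BSA; compound pin-delivered, 8-min ambient incubation, then luminescence read.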
NPC1 promoter act = activators of NPC1 promoter. Huh7 NPC1 promoter luciferase reporter, 24 h. Potency, µM (titrated, usually from 9.22 µM), inactives show top-dose activation, usual class: activators. 320,000 tested, 2.4% active. AID 485313; also: % of control where 0% means no effect; nearly all actives have a fitted effect of over 60% in size
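Stable NPC1-promoter luciferase Huh7 line; cpd (DMSO) 24 h, 37 °C, 5% CO2; Amplite luciferase reagent 10 min RT; luminescence readout. qHTS format.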
SMN2 splice up = enhancers of SMN2 splice variant expression | HEK293 SMN2-luciferase splicing reporter, luminescence, 30-36 h | Potency, µM (highest dose often 46.1 µM), without a hit: top-dose activity change, positive = activation, most hits filed as activators | 210,000 tested, 2.8% active | AID 1458; also: % of control where 0% means no effect; nearly all actives have a fitted effect of over 55% in size
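qHTS luciferase splicing reporter: luminescence rises when SMN2 exon 7 is included in transfected HEK293 cells. Compound exposure lasted 30-36 h at 37C, with 4.5 mM final sodium butyrate as control, followed by a ONE-Glo read.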
Rab9 promoter act = Rab9 promoter activation; Potency, µM (top dose mostly 9.22 µM), without a hit: at the highest dose activation, negative = inhibition, hits mostly activators; AID 485297; Huh7 Rab9 promoter-luciferase reporter, luminescence, 24 h; 320,000 tested, 2.8% active; also: % of control where 0% means no effect; nearly all actives have a fitted effect of over 60% in size
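Promoter activation is measured as luciferase luminescence in Huh7 cells stably transfected with a Rab9 promoter–luciferase construct, following 24 h compound exposure at 37 °C and 10 min reagent incubation at ambient temperature.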
FLuc modulator = counter-screen for miR-21 project: firefly luciferase inhibitors or activators; P08659; purified FLuc, Km substrates, luminescence inhibition; Potency, µM (highest dose often 57.5 µM), for inactives: at the top dose activity change, negative = inhibition, most hits filed as inhibitors; 360,000 tested, 6.9% active;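 also: plate controls were vehicle for no effect and reference inhibitor for full effect; nearly all actives have a fitted effect of over 55% in size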
Target sequence (P08659 whole entry, looked up): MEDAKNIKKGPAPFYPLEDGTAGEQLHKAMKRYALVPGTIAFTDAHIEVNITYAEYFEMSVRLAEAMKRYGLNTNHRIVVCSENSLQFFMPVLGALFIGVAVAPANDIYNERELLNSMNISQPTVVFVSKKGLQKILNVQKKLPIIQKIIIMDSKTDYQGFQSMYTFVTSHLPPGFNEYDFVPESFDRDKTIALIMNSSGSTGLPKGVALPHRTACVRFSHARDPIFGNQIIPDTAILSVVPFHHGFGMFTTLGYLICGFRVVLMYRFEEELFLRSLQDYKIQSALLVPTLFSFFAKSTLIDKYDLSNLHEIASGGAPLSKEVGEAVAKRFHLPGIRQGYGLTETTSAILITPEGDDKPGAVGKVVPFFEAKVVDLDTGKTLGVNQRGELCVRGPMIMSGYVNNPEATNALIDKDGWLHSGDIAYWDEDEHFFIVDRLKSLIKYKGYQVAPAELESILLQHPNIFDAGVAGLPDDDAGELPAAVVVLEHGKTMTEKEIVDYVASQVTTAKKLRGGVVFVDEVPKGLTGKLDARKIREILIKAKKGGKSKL
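Purified P. pyralis luciferase, 10 nM final, with Km-level 10 uM D-luciferin and 10 uM ATP in 50 mM Tris acetate pH 7.5, 10 mM Mg acetate, 0.01% Tween-20, 0.05% BSA; 6-point qHTS titration about 60 µM downward; luminescence read.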
Numbers without * were called inactive; ? = inconclusive; / = no result given; [ ] = another dose, or the depositor's remark. Shown are actives, neighbours in structure and some others; about 7.5% of the full set was active somewhere. Calls follow the shape of the dose curve; as a rule, active = well fitted curve in the direction sought with a large enough effect; inconclusive = small, poorly fitted or top-dose-only effect, or another doubt; inactive = no such curve, though single readings can be large; an effect the other way counts as inactive or inconclusive. Potency is read from the fitted curve at half-maximal effect.

SMILES	ELG1 genotox	KinaseGlo FLuc	NPC1 promoter act	SMN2 splice up	Rab9 promoter act	FLuc modulator
COc1cc(C(=O)Nc2ccc(C)cn2)ccc1OCC(=O)N1CCOCC1	7%	/	2%	/	2%	17µM*
O=C(NCC1CCCO1)c1cc(-c2ccc(Cl)cc2Cl)on1 (configuration not stated)	?	-6%	3.5µM*	25µM*	2.8µM*	3.4µM*
Cc1nn(-c2ccccc2)c2c1C(c1ccc(F)cc1F)C(C#N)=C(N)O2 (configuration not stated)	-3%	1%	1%	20%	-1%	-2%
CCOC(=O)C1OC1c1ccccc1 (configuration not stated)	/	/	/	-6%	/	/
CCOC(=O)c1sc2nc3c(SCCC(=O)O)cc(C(=O)c4cc(OC)ccc4O)cn3c(=O)c2c1C	1%	1%	1%	-20%	2%	3µM*
CC(=O)Nc1cccc(Oc2ccc3c(c2)C(=O)NC3=O)c1	?	/	19%	/	21%	11µM*
COc1ccc(OC)c(NC(=O)Nc2cccc(OCc3cc(=O)n4cc(C)ccc4n3)c2)c1	/	/	/	/	/	1.2µM*
S=C(N/N=C/c1ccco1)NC1CC2CCC1C2 (configuration not stated)	?	/	?	/	?	19µM*
N#Cc1ccccc1OCC(=O)NC(=O)NCc1ccco1	?	/	?	/	?	19µM*
Cc1nn(-c2ccccc2Cl)c(Cl)c1/C=N/Nc1cccc(C(=O)O)c1	?	1%	?	0.071µM*	0.035µM*	0.12µM*
O=C(CCc1ccccc1)N1CCN(c2ccc([N+](=O)[O-])cc2)CC1	-11%	-2%	-2%	-37%	1%	-6%
Cc1ccc(Cn2cc(S(=O)(=O)c3cccc(C)c3)c(=O)c3cc(F)c(N4CCOCC4)cc32)cc1	/	/	/	/	/	2%
N#Cc1c(-c2ccccc2)nc(SCC(=O)Nc2ccccc2)[nH]c1=O	0%	3%	-3%	13%	-10%	0%
CC(=O)Nc1c(C(=O)Nc2ccccc2F)oc2ccccc12	/	/	/	9%	/	-3%
CCOC(=O)c1ccccc1NC(=O)c1cc2ccccc2o1	-15%	/	-2%	/	?	?
O=C(NC(=S)Nc1ccc(CN2CCCCC2)cc1)c1ccco1	3%	0%	5%	-4%	-1%	-16%
CCCCc1ccc(NC(=O)CSc2nnc3[nH]c(=O)cc(C)n23)cc1	/	/	/	/	/	15µM*
Fc1ccc(-n2ncc3c(SCc4cccnc4)ncnc32)cc1	23µM*	0%	25%	-32%	?	6.7µM*
CC(=O)c1cccc(NC(=O)Nc2ccc(C(=O)N3CCCC3)cc2)c1	-19%	?	26%	-2%	13%	6.7µM*
O=C(c1cc(-c2ccccc2)nc2ccccc12)N1CCCc2ccccc21	-3%	-1%	-1%	-12%[1.84 µM]	11%	17µM*
Cc1cc(O)cc(O)c1C(=O)O	/	0%	/	7%	/	/
CCOC(=O)c1sc(NC(=O)c2ccc(CC)s2)nc1C	2.6µM*	-6%	-3%	2µM*	23%	?
CC(Sc1cccc[n+]1[O-])C(=O)Nc1ccc(Oc2ccccc2)cc1 (configuration not stated)	0%	3%	1%	7%	-1%	-3%
COc1ccc(-c2cn(-c3ccc(C)cc3)c(S(=O)(=O)CC(=O)Nc3ccccc3)n2)cc1	/	/	/	13µM*	/	?
Cc1ccc(C(=O)Nc2sc3c(c2C(=O)O)CCCCC3)o1	2%	7.9µM*	3.5µM*	13µM*	3.5µM*	2.7µM*
CS(=O)(=O)N1CCN(C(=O)c2cc(-c3cccnc3)nc3ccc(Br)cc23)CC1	-5%	1%	-2%	-9%	1%	-13%
Cc1cc(C)nc(Nc2ccc(C(=O)O)cc2)n1	?	16%	3.5µM*	11µM*	1.8µM*	15µM*
